Test [1] in a line: rapamycin-like changes in RPL19A-GFP expression – cell-based, S. cerevisiae, multiplex flow cytometry, primary screen (AID 1862; in the data active = percent of DMSO control GFP below about 86%;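 also: lower values mimic rapamycin by blocking the RPL19A rise seen in DMSO cells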). The note with it: S. cerevisiae RPL19A-GFP strain, flow cytometry fluorescence, 3 h; at 10 µM; stronger effect = lower value.
Test [2] in a line: TOR pathway GLN3 branch reporter MEP2-GFP changes – S. cerevisiae, multiplex flow cytometry, primary screen (AID 1867;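 active = GFP response, as percent of the DMSO control, above the screen-wide mean plus 3 SD, about 139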;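 also: median GFP channel fluorescence of barcode-gated MEP2-GFP cells measured by flow cytometry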). Particulars: S. cerevisiae MEP2-GFP strain, 3 h, at 10 µM, stronger effect = higher value, 100% means same as DMSO wells.
The nature of test [3]: TOR pathway RTG branch CIT2 reporter changes – S. cerevisiae, GFP fusion, multiplex flow cytometry, primary screen (AID 1870;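 active = percent response above a set limit, the screen-wide mean plus 3 SD, cut at about 130% in these data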;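 also: barcoded CIT2-GFP strain pooled with four other GFP strains with rapamycin as positive control; median GFP fluorescence per well over plate mean of DMSO wells so 100% = DMSO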). The note with it: S. cerevisiae CIT2-GFP expression, 3 h, at 10 µM, stronger effect = higher value. On the technique in general: Flow cytometry measures light scatter and fluorescence of single cells or particles in a stream.
Test [4] can be described thus: TOR pathway LAP4-GFP level changes – S. cerevisiae, multiplex flow cytometry, primary screen (AID 1873;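 active = GFP signal, as percent of the solvent control, above the screen mean plus 3 SD, about 149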). Particulars: S. cerevisiae LAP4-GFP expression, 3 h, at 10 µM, stronger effect = higher value.
The nature of test [5]: reduced mouse 2C T cell binding to pMHC/ICAM-1 vesicles – MLPCN validation set, flow cytometry, LFA-1/ICAM-1 modulator project, pilot screen (AID 2523;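 active = response below a set limit, under 55% cells CD8-positive and vesicle-bound, and CD8 cells' 90th-percentile brightness under 279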;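 as to vesicle binding response: mean PE anti-B7-1 fluorescence of CD8+ cells relative to row control; 100% = QL9-loaded vesicles with DMSO vehicle in the same plate row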). Particulars: 2C mouse CD8+ T cells, at 7 µM, stronger effect = lower value; double positive events: measured here: CD8+/vesicle+ event percentage.
Test [6] deals with Integrin beta-1 (Homo sapiens) + Integrin alpha-4 (Homo sapiens) (UniProt P13612+P05556). The test can be described thus: alpha4beta1 integrin LIBS antibody binding reduction – U937 cells, HUTS-21 mAb, flow cytometry, validation set, VLA-4 allosteric modulator project, pilot screen (AID 2674;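 active = inhibition above 50%, about 3 SD of the validation set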;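 also: antibody binding induced by the VLA-4 ligand LDV present at three times its Kd; 0% = LDV ligand with antibody and no compound and 100% = antibody without LDV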). Particulars: HUTS-21 LIBS mAb binding, at 6.7 µM, stronger effect = higher value, binding induced by LDV ligand.

Test [7] can be described thus: calorie-restriction mimetic ROS inhibitors, yeast – validation compound set, pilot screen (AID 2706;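 active = superoxide response below 65% of plate, a cut near 3 SD across the whole screen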;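 also: yeast exposed to compound for one week at 30 degrees C before staining; 100% = mean of all compound wells on the same plate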). The note with it: S. cerevisiae aging, superoxide DHE fluorescence; at 10 µM, stronger effect = lower value.
For test [8], the target named is Beta-adrenergic receptor kinase 1 (Homo sapiens) (UniProt P25098). The test can be described thus: GRK2 binders displacing RNA aptamer, biochemical, validation, human GRK2, bead flow cytometry (AID 488806;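 active = aptamer binding inhibition above 30%, about 3 SD of noise from non-fluorescent compounds; inactive = inhibition at or below 30%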). Particulars: bead-bound GRK2, FAM-aptamer displacement, at 10 µM, stronger effect = higher value.
Test [9] deals with Beta-2 adrenergic receptor (Homo sapiens) (UniProt P07550). The test can be described thus: agonist-induced loss of surface beta2AR – cell-based, FAP fluorogen, flow cytometry, validation set, pilot screen (AID 504459;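 active = percent response above 42, roughly 3 SD of non-fluorescent test compounds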;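 also: agonist-driven loss of surface beta2AR via internalization measured by FAP dye flow cytometry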). The note with it: Am2.2-beta2AR cells, at 10 µM, stronger effect = higher value.
Test [10] deals with AP-2 complex subunit beta (Homo sapiens) (UniProt P63010). Description: beta-arrestin/AP2 interaction blockers – biochemical, validation set, GST-AP2 beads, flow cytometry, pilot screen (AID 504541;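 active = inhibition above 54%, about 3 SD of non-fluorescent compounds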;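 also: AP2 carries R879A mutation and is captured from E. coli lysate; bead-bound FITC arrestin peptide fluorescence measuring arrestin peptide binding to AP2; 0% = DMSO wells and 100% = excess unlabeled arrestin peptide control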). Particulars: FITC arrestin peptide, at 10 µM, stronger effect = higher value, AP2 beta2 appendage fragment, R879A mutant.
The nature of test [11]: cytosolic pH regulators acting via V-ATPase – S. cerevisiae, pHLuorin, HTS validation (AID 504600; in the data active = response above about 15%;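 also: plate controls were DMSO for no effect and reference compound for full effect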). The note with it: V-ATPase proton transport, at 10 µM, stronger effect = higher value.
For test [12], the system named is anti-desmoglein-3 scFv antibody binding to human DSG3. The test can be described thus: blockers of pathogenic pemphigus antibody–desmoglein-3 binding – biochemical, validation compound set, bead-based, flow cytometry, pilot screen (AID 588368;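 active = binding below the plate cutoff, the plate median minus 3 SD, with a reading above zero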;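 also: signal is the median channel fluorescence of bead-bound GFP antibody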). The note with it: Protein G beads, DSG3-Fc, scFv-GFP binding, at 10 µM, stronger effect = lower value.
Test [13] is described as follows: Nile Red efflux blockade in pump-expressing yeast – validation compound set, multiplex, phenotypic, pilot screen (AID 588506).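 Also: Nile Red retained in cells so higher fluorescence means more efflux inhibition; 0 = negative control wells and 1 = enniatin B 25 µM full block.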 The note with it: S. cerevisiae pump-expressing triplex, Nile Red efflux flow cytometry; at 10 µM; stronger effect = higher value; the pumps come from Candida albicans.
The target of test [14] is ATP-binding cassette sub-family B member 6 (Homo sapiens) (UniProt Q9NP58). Description: blockers of ABCB6-driven porphyrin uptake – K562-ABCB6 cells, flow cytometry, validation set, pilot screen (AID 588550;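 active = inhibition above the screen-wide mean plus 3 SD, about 51%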;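 also: 0% = DMSO wells and 100% = benzethonium chloride 70 µM positive control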). The note with it: K562-ABCB6 porphyrin accumulation, 1 h, at 10 µM, stronger effect = higher value.
A short description of test [15]: AML differentiation inducers, ER-HoxA9 marrow cells – cell-based, GFP/MAC1 double positive, flow cytometry, validation set, primary screen (AID 588685;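 active = differentiation response of at least 50%, scaled between solvent and reference control, from cells with both markers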;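 also: compound exposure lasts four days before antibody staining and flow analysis; 0% = DMSO wells and 100% = 5 µM fulvestrant positive control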). The note with it: stronger effect = higher value, normalized: vehicle 0, fulvestrant 100.
The nature of test [16]: yeast AGP1-GFP level changes, GLN3 branch – cell-based, multiplex flow cytometry, S. cerevisiae, primary screen (AID 1887;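 active = GFP signal above the screen-wide mean plus 3 SD, that is over about 124.5% of the solvent control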;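 also: AGP1-GFP fusion strain of S. cerevisiae within a five-strain barcoded multiplex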). Particulars: 3 h, at 10 µM, stronger effect = higher value.

The structures appear in SMILES notation. Inconclusive results are not listed. Activity calls are given as the source filed them.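 The calls were made as follows, unless noted: active = efflux inhibition above 0.42, the validation set average plus 4 SD; inconclusive = no clear call, values can overlap the other calls; inactive = the rest.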

For orientation: inhibition means the drop in the measured response relative to a control, in per cent.

Chain of Beta-2 adrenergic receptor (Homo sapiens) (P07550 whole entry, looked up): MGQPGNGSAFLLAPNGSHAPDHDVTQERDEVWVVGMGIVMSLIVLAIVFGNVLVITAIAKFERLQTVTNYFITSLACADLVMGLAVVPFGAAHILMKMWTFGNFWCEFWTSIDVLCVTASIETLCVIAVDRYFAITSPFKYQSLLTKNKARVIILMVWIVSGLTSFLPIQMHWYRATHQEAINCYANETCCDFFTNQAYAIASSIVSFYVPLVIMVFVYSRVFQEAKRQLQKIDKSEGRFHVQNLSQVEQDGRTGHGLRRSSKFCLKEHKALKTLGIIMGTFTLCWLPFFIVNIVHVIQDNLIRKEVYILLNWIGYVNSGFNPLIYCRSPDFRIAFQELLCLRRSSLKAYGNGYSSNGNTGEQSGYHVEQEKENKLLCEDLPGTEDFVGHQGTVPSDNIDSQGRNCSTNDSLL
Chain of AP-2 complex subunit beta (Homo sapiens) (P63010 whole entry, looked up, the tested form may be a part, one chain of several): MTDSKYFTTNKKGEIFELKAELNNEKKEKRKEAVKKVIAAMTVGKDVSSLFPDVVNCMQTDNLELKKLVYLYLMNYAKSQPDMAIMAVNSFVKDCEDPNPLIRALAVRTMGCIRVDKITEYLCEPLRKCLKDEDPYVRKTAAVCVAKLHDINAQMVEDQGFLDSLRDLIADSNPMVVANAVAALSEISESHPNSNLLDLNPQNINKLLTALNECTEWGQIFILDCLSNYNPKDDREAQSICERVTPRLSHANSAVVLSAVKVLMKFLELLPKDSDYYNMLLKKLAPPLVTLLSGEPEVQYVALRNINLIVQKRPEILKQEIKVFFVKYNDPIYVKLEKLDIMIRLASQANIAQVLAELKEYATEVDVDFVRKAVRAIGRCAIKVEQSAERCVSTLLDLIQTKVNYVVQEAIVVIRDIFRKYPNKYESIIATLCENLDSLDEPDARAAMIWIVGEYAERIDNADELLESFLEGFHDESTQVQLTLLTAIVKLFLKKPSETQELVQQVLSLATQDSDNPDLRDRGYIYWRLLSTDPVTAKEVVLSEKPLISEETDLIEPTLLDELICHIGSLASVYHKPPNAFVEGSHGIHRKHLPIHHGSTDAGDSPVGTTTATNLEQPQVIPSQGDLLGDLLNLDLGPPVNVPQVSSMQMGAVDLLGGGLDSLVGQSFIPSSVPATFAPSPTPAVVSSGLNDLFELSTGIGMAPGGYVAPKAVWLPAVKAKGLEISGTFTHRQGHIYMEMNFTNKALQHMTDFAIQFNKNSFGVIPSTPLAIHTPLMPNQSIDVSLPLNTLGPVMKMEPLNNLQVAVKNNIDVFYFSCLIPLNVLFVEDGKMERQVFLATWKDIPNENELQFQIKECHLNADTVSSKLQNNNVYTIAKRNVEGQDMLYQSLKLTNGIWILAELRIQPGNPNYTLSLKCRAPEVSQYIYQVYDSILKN
Chain of Beta-adrenergic receptor kinase 1 (Homo sapiens) (P25098 whole entry, looked up): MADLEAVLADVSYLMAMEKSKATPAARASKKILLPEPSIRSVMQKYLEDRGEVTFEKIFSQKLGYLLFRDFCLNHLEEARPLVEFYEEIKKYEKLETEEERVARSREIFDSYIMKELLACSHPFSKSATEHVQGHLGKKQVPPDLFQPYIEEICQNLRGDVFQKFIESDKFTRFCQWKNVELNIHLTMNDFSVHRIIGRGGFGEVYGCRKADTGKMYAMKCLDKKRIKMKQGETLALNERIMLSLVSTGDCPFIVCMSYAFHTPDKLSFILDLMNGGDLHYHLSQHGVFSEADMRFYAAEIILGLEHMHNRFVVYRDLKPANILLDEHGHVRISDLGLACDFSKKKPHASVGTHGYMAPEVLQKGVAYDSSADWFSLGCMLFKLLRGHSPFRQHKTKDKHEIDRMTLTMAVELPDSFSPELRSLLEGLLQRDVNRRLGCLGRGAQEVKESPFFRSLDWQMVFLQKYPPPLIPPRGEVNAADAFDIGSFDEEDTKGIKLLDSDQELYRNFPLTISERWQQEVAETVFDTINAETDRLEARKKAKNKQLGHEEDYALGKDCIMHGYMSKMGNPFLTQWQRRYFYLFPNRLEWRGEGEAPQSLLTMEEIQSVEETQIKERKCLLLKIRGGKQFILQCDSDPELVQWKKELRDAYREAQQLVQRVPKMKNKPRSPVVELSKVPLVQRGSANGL
Chain of ATP-binding cassette sub-family B member 6 (Homo sapiens) (Q9NP58 whole entry, looked up): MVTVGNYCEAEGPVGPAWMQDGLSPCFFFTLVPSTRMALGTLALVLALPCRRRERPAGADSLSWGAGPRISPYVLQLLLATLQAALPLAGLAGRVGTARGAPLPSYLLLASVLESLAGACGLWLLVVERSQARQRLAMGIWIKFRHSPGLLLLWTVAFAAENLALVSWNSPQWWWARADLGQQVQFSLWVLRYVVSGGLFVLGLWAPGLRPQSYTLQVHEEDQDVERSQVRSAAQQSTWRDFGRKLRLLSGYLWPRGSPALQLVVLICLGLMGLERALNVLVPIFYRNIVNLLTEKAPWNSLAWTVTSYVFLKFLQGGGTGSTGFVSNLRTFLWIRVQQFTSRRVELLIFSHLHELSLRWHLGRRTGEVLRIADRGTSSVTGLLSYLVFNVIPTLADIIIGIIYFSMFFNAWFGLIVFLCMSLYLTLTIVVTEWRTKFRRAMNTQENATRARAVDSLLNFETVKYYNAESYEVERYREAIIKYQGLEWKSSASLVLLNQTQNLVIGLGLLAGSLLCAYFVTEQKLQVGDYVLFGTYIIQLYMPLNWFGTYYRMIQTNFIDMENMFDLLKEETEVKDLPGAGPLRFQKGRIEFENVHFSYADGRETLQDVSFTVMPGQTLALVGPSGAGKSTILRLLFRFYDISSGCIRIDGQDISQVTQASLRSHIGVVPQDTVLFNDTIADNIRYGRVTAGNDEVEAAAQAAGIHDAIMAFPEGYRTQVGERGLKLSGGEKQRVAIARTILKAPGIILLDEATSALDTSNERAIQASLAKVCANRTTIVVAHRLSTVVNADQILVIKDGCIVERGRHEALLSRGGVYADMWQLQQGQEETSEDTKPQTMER
Chain of Integrin beta-1 (Homo sapiens) + Integrin alpha-4 (Homo sapiens) (P05556 whole entry, looked up): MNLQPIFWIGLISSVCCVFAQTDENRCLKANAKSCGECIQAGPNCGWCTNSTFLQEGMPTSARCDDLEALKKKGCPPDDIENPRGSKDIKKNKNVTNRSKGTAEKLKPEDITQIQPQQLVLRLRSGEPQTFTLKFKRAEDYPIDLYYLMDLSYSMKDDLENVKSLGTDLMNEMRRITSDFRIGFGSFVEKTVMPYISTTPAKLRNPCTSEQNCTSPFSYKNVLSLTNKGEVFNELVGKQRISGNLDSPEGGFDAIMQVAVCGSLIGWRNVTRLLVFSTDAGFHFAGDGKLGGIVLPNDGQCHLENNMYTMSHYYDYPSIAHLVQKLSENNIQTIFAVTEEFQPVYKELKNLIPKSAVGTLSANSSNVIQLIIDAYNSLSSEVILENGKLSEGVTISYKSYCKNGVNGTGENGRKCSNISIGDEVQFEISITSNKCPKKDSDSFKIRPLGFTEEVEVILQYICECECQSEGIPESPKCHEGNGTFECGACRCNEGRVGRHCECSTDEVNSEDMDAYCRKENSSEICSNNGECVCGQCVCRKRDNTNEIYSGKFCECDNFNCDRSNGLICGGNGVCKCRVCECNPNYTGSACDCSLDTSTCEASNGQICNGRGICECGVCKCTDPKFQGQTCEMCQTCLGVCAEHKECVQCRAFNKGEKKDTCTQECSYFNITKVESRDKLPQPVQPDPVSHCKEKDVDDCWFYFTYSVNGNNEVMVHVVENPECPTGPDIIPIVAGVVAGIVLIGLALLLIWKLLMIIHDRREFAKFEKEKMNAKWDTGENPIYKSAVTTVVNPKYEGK
Chain of Integrin beta-1 (Homo sapiens) + Integrin alpha-4 (Homo sapiens) (P13612 whole entry, looked up): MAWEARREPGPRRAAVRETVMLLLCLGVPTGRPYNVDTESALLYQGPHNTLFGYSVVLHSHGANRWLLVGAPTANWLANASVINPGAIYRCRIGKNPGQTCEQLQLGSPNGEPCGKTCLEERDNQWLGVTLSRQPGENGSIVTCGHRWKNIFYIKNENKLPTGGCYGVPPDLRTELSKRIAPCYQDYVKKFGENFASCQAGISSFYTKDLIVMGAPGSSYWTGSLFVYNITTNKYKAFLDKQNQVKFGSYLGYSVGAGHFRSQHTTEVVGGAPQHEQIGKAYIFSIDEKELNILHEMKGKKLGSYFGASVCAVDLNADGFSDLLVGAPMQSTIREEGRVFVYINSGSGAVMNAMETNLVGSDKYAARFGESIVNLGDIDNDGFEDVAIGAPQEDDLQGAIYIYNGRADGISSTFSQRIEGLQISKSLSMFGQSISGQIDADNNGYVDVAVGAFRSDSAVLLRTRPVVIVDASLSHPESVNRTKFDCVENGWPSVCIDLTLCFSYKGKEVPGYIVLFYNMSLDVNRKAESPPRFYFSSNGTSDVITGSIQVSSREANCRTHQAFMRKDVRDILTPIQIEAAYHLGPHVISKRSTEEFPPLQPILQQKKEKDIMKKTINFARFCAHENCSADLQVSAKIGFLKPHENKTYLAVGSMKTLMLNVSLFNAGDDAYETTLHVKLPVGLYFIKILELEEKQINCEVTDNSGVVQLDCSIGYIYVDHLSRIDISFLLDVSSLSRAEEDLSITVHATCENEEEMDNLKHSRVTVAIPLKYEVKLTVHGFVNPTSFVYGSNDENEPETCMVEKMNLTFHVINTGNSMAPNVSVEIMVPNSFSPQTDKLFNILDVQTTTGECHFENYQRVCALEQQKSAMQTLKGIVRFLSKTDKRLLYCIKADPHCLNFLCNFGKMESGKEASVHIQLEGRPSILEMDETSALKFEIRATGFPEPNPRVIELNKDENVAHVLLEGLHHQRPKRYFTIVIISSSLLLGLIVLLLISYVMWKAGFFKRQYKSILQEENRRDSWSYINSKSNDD

On to `CC[C@H]1OC(=O)[C@H](C)[C@@H](O[C@H]2C[C@@](C)(OC)[C@@H](O)[C@H](C)O2)[C@H](C)[C@@H](O[C@@H]2O[C@H](C)C[C@H](N(C)C)[C@H]2O)[C@](C)(O)C[C@@H](C)[C@@H]2N[C@@H](COCCOC)O[C@H]([C@H]2C)[C@]1(C)O`, for which the percent of DMSO control GFP in test [1] is 95% (inactive). Further, the GFP response vs DMSO is 130% (inactive) in test [2] and 79.2% (inactive) in test [4]. Further, in test [3], the percent response of DMSO control was 95.2% (inactive). In addition, in [5], the double positive events stood at 63.9%. Besides, the vesicle binding response in [5] was 137% (inactive). For the same compound, the inhibition in test [6] was 6.46% (inactive); in test [10], -5.27% (inactive); in test [14] it was 8% (inactive). For the same compound, the superoxide response (% of plate) in test [7] was 106% (inactive). Also, the aptamer binding inhibition in test [8] is 29% (inactive). For the same compound, the response is -13.2% (inactive) in test [9] and 32.7% (active) in test [11]. Moreover, the binding (% of control) in [12] is 103% (inactive). Further, the efflux inhibition (fraction of control) in test [13] was -0.31 (inactive). Further, the differentiation response in test [15] was -4.91% (inactive).

In the case of `O=C1C2C3C=CC(C4CC34)C2C(=O)N1/N=C/c1ccc(-c2ccc([N+](=O)[O-])cc2)o1` (stereo not drawn), the percent of DMSO control GFP in test [1] was 103% (inactive). The percent response of DMSO control in [3] was 101% (inactive). For the same compound, the GFP response vs DMSO in test [4] was 85.4% (inactive). In addition, the GFP response, % of DMSO in test [16] is 87.7% (inactive). The compound further registered a double positive events in test [5] of 57.9%. Besides, the vesicle binding response in [5] is 153% (inactive). Also, the inhibition in [6] was -0.43% (inactive); in test [10], 14.3% (inactive); in test [14], 7% (inactive). For the same compound, the superoxide response (% of plate) in test [7] is 95.5% (inactive). Also, in test [8], the aptamer binding inhibition was 4% (inactive). The values for the response in test [9] and in test [11] were 25.8% (inactive) and 1.6% (inactive), respectively. Further, in test [12], the binding (% of control) was 102% (inactive). Moreover, the efflux inhibition (fraction of control) in test [13] was 0.19 (inactive). The differentiation response in test [15] is 0% (inactive).

In the case of `O=C(CCCCCCCC(=O)c1ccccc1)c1ccccc1`, the percent of DMSO control GFP in test [1] was 98.2% (inactive). Moreover, in test [3], the percent response of DMSO control is 98.6% (inactive). Further, in [4], the GFP response vs DMSO is 105% (inactive). Further, in test [16], the GFP response, % of DMSO was 96.9% (inactive). For the same compound, in test [5], the double positive events amounted to 62.1%. Further, the vesicle binding response in test [5] is 189% (inactive). Moreover, the inhibition in [6] is -5.89% (inactive); in test [10], -3.86% (inactive); in test [14] it was 7% (inactive). In test [7], the superoxide response (% of plate) is 95.3% (inactive). Also, the aptamer binding inhibition in [8] was 7% (inactive). Moreover, the response in test [9] was 9.71% (inactive); in test [11], -4.73% (inactive). The binding (% of control) in test [12] was 98.9% (inactive). Also, the efflux inhibition (fraction of control) in test [13] is -0.13 (inactive). Besides, in test [15], the differentiation response was 5.6% (inactive).

For `CC1(C)CC(=O)C(C(=O)CCCCC(=O)C2C(=O)CC(C)(C)CC2=O)C(=O)C1`, the percent of DMSO control GFP in [1] was 105% (inactive). The GFP response vs DMSO was 114% (inactive) in test [2] and 91.3% (inactive) in test [4]. Besides, in test [3], the percent response of DMSO control was 112% (inactive). In test [5], the double positive events came out at 76%. The vesicle binding response in test [5] was 197% (inactive). For the same compound, the inhibition in test [6] was -6.15% (inactive); in [10], -8.71% (inactive); in [14], 14% (inactive). Moreover, in [7], the superoxide response (% of plate) is 97.2% (inactive). The aptamer binding inhibition in test [8] was -1% (inactive). In addition, the response was -2.15% (inactive) in test [9] and -8.22% (inactive) in test [11]. In addition, the binding (% of control) in [12] was 114% (inactive). In addition, the efflux inhibition (fraction of control) in test [13] is -0.24 (inactive). The differentiation response in [15] is -2.46% (inactive).

As to `COCCc1ccc(OCC(O)CNC(C)C)cc1` (stereo not drawn), the percent of DMSO control GFP in [1] was 103% (inactive). For the same compound, the percent response of DMSO control in test [3] is 98.9% (inactive). The GFP response vs DMSO in test [4] was 87.4% (inactive). For the same compound, the GFP response, % of DMSO in test [16] was 97.6% (inactive). The same compound showed a double positive events in [5] of 68.1%. In test [5], the vesicle binding response is 212% (inactive). Further, the inhibition was 7.85% (inactive) in test [6], -6% (inactive) in test [10] and 7% (inactive) in [14]. The aptamer binding inhibition in [8] was -2% (inactive). The response in test [11] was 1.04% (inactive). Besides, the binding (% of control) in test [12] is 105% (inactive). For the same compound, the efflux inhibition (fraction of control) in test [13] is 0.21 (inactive). The differentiation response in test [15] was 5.13% (inactive).

The values above are taken from PubChem BioAssay.
